# According to the supplement of paper PMC9694430:
# How the values were obtained:
# Test in all cases: thermal shift delta Tm vs DMSO control; higher = stronger stabilization (binding)
# Details in all cases: 12.5 µM; protein concentration 2 µM
# LOC_OS01G01410-cb001 = tested on: LOC_OS01G01410-cb001
# Outline: (§1)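 Thermal shift values come from differential scanning fluorimetry on purified rice kinase domains made in E. coli, with melting temperatures obtained from Boltzmann fits. Samples of 19.5 μl held 2 μM kinase, 100 mM potassium phosphate pH 7.5, 150 mM NaCl, 10% glycerol, 5 × SYPRO Orange and compound in DMSO, and were heated from 25°C to 95°C at 0.05°C/s. Each shift is a triplicate mean relative to the DMSO-only protein sample.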
# LOC_OS01G02750-cb003 = tested on: LOC_OS01G02750-cb003
# Outline: as §1
# LOC_OS01G10900-cb004 = tested on: LOC_OS01G10900-cb004
# Outline: as §1
# LOC_OS01G13800-cb001 = tested on: LOC_OS01G13800-cb001
# Outline: as §1
# LOC_OS01G14860-cb001 = tested on: LOC_OS01G14860-cb001
# Outline: as §1
# LOC_OS01G21960-cb002 = tested on: LOC_OS01G21960-cb002
# Outline: as §1
# LOC_OS01G39600-cb002 = tested on: LOC_OS01G39600-cb002
# Outline: as §1
# LOC_OS01G48390-cb002 = tested on: LOC_OS01G48390-cb002
# Outline: as §1
# LOC_OS01G51400-cb002 = tested on: LOC_OS01G51400-cb002
# Outline: as §1
# LOC_OS01G52050-cb004 = tested on: T1, LOC_OS01G52050-cb004
# T1 sequence (whole entry): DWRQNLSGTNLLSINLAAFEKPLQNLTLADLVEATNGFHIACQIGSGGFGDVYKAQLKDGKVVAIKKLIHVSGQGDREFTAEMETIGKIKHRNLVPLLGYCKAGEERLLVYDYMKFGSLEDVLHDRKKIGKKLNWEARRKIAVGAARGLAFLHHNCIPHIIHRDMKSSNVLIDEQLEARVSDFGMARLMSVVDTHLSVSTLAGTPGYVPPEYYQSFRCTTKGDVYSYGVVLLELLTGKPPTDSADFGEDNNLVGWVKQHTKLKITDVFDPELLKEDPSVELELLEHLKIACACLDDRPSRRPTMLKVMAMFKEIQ
# Outline: as §1
# LOC_OS01G57100-cb003 = tested on: LOC_OS01G57100-cb003
# Outline: as §1
# LOC_OS01G60330-cb001 = tested on: LOC_OS01G60330-cb001
# Outline: as §1
# LOC_OS01G60700-cb002 = tested on: LOC_OS01G60700-cb002
# Outline: as §1
# LOC_OS01G63280-cb003 = tested on: LOC_OS01G63280-cb003
# Outline: as §1
# LOC_OS01G67340-cb003 = tested on: LOC_OS01G67340-cb003
# Outline: as §1
# LOC_OS01G70970-cb002 = tested on: LOC_OS01G70970-cb002
# Outline: as §1
# LOC_OS02G07810-cb001 = tested on: LOC_OS02G07810-cb001
# Outline: as §1
# LOC_OS02G08530-cb003 = tested on: LOC_OS02G08530-cb003
# Outline: as §1
# LOC_OS02G14120-cb001 = tested on: LOC_OS02G14120-cb001
# Outline: as §1
# LOC_OS02G17970-cb001 = tested on: LOC_OS02G17970-cb001
# Outline: as §1
# 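Note: purified Escherichia coli-expressed rice kinase domain construct.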
SMILES,thermal shift delta Tm (LOC_OS01G01410-cb001) [°C],thermal shift delta Tm (LOC_OS01G02750-cb003) [°C],thermal shift delta Tm (LOC_OS01G10900-cb004) [°C],thermal shift delta Tm (LOC_OS01G13800-cb001) [°C],thermal shift delta Tm (LOC_OS01G14860-cb001) [°C],thermal shift delta Tm (LOC_OS01G21960-cb002) [°C],thermal shift delta Tm (LOC_OS01G39600-cb002) [°C],thermal shift delta Tm (LOC_OS01G48390-cb002) [°C],thermal shift delta Tm (LOC_OS01G51400-cb002) [°C],thermal shift delta Tm (LOC_OS01G52050-cb004) [°C],thermal shift delta Tm (LOC_OS01G57100-cb003) [°C],thermal shift delta Tm (LOC_OS01G60330-cb001) [°C],thermal shift delta Tm (LOC_OS01G60700-cb002) [°C],thermal shift delta Tm (LOC_OS01G63280-cb003) [°C],thermal shift delta Tm (LOC_OS01G67340-cb003) [°C],thermal shift delta Tm (LOC_OS01G70970-cb002) [°C],thermal shift delta Tm (LOC_OS02G07810-cb001) [°C],thermal shift delta Tm (LOC_OS02G08530-cb003) [°C],thermal shift delta Tm (LOC_OS02G14120-cb001) [°C],thermal shift delta Tm (LOC_OS02G17970-cb001) [°C]
O=c1sn(-c2cccc3ccccc23)c(=O)n1Cc1ccccc1 [Tideglusib],0.61,-1.04,-0.23,0.16,0.15,0.39,1.37,0.44,0.24,0.37,1.25,0.51,1.08,0.25,0.24,-0.22,0.81,0.5,-0.01,1.3
COc1ccc(Cl)c(Nc2nc3ccccc3nc2NS(=O)(=O)c2cccc(NC(=O)C(C)(C)N)c2)c1 [Pilaralisib (XL147)],1.63,2.16,0.29,1.9,1.53,0.73,2.65,1.05,1.3,4.64,0.77,3.02,0.4,2.27,2,1.26,1.84,0.06,-0.43,1.12
COc1ccc(-c2ccc3ncc4c(c3c2)n(-c2ccc(N3CCNCC3)c(C(F)(F)F)c2)c(=O)n4C)cn1,1.5,2.95,0.97,0.05,2.59,2.58,0.22,0.42,-0.17,4.2,1.82,0.66,0.68,0.17,1.43,0.41,1.67,2.04,8.11,0.58
NC(=O)c1ncn([C@@H]2O[C@H](CO)[C@@H](O)[C@H]2O)c1N [AICAR (Acadesine)],0.45,1.18,0.56,0.52,0.07,0.94,-0.35,0.6,0.32,0.33,1.35,0.61,0.92,0.73,-0.25,0.13,1.21,0.52,0.21,0.71
Cc1ccc(-n2nc(C(C)(C)C)cc2NC(=O)NCc2cc(F)ccc2Oc2ccc3c(cnn3CCO)c2)cc1 [Pexmetinib (ARRY-614)],0.56,1.41,0.65,-0.01,0.85,1.27,0.75,1.8,0.36,1.87,1.23,2,0.83,6.58,0.87,0.6,0.69,0.78,4.57,1.52
N#Cc1c(NC(=O)c2cccc3ccccc23)sc2c1CCCC2 [JNK Inhibitor IX],0.03,1.54,0.06,0.52,-0.15,0.78,-0.09,-0.06,0.19,-0.13,1.35,1.18,0.63,-0.18,0.34,0,0.12,0.47,-0.31,0.76
